This note sets out measurements from PubChem BioAssay.

Calls of active or inactive are those of the source. The rule behind the calls is not given here.

Chain of Pantothenate synthetase (Mycobacterium tuberculosis (strain ATCC 25618 / H37Rv)) (P9WIL5 whole entry, looked up): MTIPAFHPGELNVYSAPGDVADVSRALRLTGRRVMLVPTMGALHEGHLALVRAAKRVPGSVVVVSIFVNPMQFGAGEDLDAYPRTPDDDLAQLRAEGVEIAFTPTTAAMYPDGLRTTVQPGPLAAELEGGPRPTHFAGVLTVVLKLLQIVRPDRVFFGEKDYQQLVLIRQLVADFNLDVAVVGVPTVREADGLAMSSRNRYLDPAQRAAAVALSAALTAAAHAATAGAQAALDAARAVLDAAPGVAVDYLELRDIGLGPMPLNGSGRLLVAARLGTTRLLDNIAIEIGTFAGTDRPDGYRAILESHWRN

The assay concerns the target Pantothenate synthetase (Mycobacterium tuberculosis (strain ATCC 25618 / H37Rv)) (UniProt P9WIL5). Put plainly: Recombinant Mtb pantothenate synthetase (PanC) inhibitors, coupled enzyme, confirmatory (AID 375).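 Note: 0% = full reaction with vehicle and 100% = no enzyme background.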 Conditions: coupled enzyme assay; at 10 µM, hits give high values.
Consider `O=c1c(CN2CCN(Cc3ccccc3)CC2)coc2ccc(Cl)cc12`, for which the inhibition was 0% (inactive). The value for `Cc1nc2sc(C(c3cccs3)N3CCC(C(N)=O)CC3)c(O)n2n1` (stereo not given) was 2% (inactive); that for `O=C(CCC(=O)OCCCC(F)(F)C(F)(F)F)NC1CCCCC1` was 0% (inactive).

Take `O=C(O)CCCC(=O)NCCc1ccncc1`: the inhibition is 0% (inactive). To `Nn1c(SCC(=O)Nc2ccccc2)nnc1-c1cccnc1` belongs 0% (inactive); to `CCOC(=O)C1=C(C)NC(C)=C(C(=O)OC)C1c1cccc([N+](=O)[O-])c1` (stereo not given), 7% (inactive); to `COC(=O)C(C)Sc1nnc2n(-c3cccc(C)c3)c(=O)c3c4c(sc3n12)CCCC4` (stereo not given), 1% (inactive). The value for `COc1ccc(-c2cnc(SCC(=O)Nc3ccc4c(c3)OCO4)n2Cc2ccco2)cc1` was 0% (inactive); that for `CC(NC(=O)C1CC1)C(c1cccs1)N1CCN(c2ccccc2)CC1` (stereo not given) was 0% (inactive); that for `O=[n+]1cc(-c2ccc(F)cc2)n([O-])c2c1CCC2` was 0% (inactive). The value for `N#Cc1c(N)nc2c(c1-c1ccncc1)CCCCC2` was 8% (inactive). Turning to `COc1cccc(CNC(=O)C2CCN(S(=O)(=O)c3ccc(F)cc3)CC2)c1`, the inhibition was 8% (inactive). To `O=C(CSc1nnc2ncccn12)N1CCCCCC1` belongs 0% (inactive).

Take `Cn1c(=O)c2c(nc(-n3ccnc3)n2C)n(C)c1=O`: the inhibition was 0% (inactive).

`CCc1c(C)nc2ncnn2c1N1CCC(C(=O)NCc2cccc(OC)c2)CC1`: the inhibition was 0% (inactive). To `CCCCC[C@H](O)/C=C/C1=C(CCCCCCC(=O)O)C(=O)CC1` belongs 0% (inactive); to `CN(CC(=O)N1CCN(C2CCCCC2)CC1)S(=O)(=O)c1cccc2nsnc12`, 8% (inactive).

In the case of `CCOC(=O)c1sc(NC(=O)CSc2nnc(-c3ccco3)n2CC)c(C(=O)OCC)c1C`, the inhibition was 0% (inactive). The value for `CC(=O)Nc1ccc(Cl)cc1C(=O)O` was 2% (inactive); that for `COc1cccc(-c2nnn(CC(=O)O)n2)c1` was 0% (inactive). The value for `O=C(COc1ccccc1)NCCSCc1ccco1` was 0% (inactive). The value for `CC(C)(C)c1ccccc1NC(=O)c1cccnc1` was 10% (inactive).

Take `CCC(=O)N[C@@H]1CC(C(C)(C)NC(=O)CC)CC=C1C` (stereo not given in full): the inhibition was 6% (inactive). The value for `CC(=O)Nc1ccc(NC(=O)Cn2cc3c(n2)CCC(C)C3)cc1` (stereo not given) was 3% (inactive); that for `COc1ccc2c(=O)c3c(=O)n(Cc4ccco4)c(C(C)C)nc3oc2c1` was 0% (inactive); that for `O=C(NCCc1ccccc1)C1CCCN(S(=O)(=O)c2cccs2)C1` (stereo not given) was 9% (inactive). The value for `CCOc1cc(C)c(Cl)cc1S(=O)(=O)N(C)C` was 5% (inactive). On to `O=C(CSc1nc2ccccc2s1)N1CCN(C(=O)c2ccco2)CC1`, for which the inhibition is 0% (inactive). To `O=C(O)CN(c1ccccc1)C1SC(=O)NC1=O` (stereo not given) belongs 0% (inactive); to `COC(=O)CN1C(=O)C(O)(CC(=O)c2ccc(C)cc2)c2cc(Br)ccc21` (stereo not given), 2% (inactive). The value for `COc1cccc(OCC(O)CN2CCN(CCO)CC2)c1` (stereo not given) was 0% (inactive). To `CC1CCN(C(=O)CSc2nnc(-c3cccnc3)n2C2CCCCC2)CC1` belongs 0% (inactive); to `FC(F)(F)c1cccc(N2CCN(Cc3cccnc3)CC2)c1`, 4% (inactive); to `CCN1CCN(C(=O)N[C@@H](C(=O)N[C@@H]2C(=O)N3[C@@H]2SC(C)(C)[C@@H]3C(=O)O)c2ccccc2)C(=O)C1=O`, 2% (inactive).

On to `COC(=O)c1cc(NC(=O)C2COc3ccccc3O2)cc(C(=O)OC)c1` (stereo not given), for which the inhibition is 0% (inactive). The value for `COc1cc(/C=N/n2c(C)nnc2C)cc(OC)c1OC` was 4% (inactive); that for `COc1ccccc1-c1coc2c(CN3CCN(CCO)CC3)c(O)ccc2c1=O` was 0% (inactive). The value for `Cc1c(NC(=O)C2CCCNC2=O)c(=O)n(-c2ccccc2)n1C` (stereo not given) was 0% (inactive); that for `Cn1nnnc1SCSc1nnnn1C` was 1% (inactive). Consider `COc1ccccc1OCC(=O)Nc1ccc(S(=O)(=O)Nc2nc(C)cc(C)n2)cc1`, for which the inhibition was 1% (inactive).

As a reminder, the inhibition is the change of the read-out against control, counted positive when it falls.
